PubChem BioAssay
Active and inactive are the calls of the source. Unless noted, how the calls were made is not given here.

Tests used:
[1] = system: Wnt5a (protein binding on small-molecule microarray); assay: Wnt5a binders on small-molecule microarray, primary screen, biophysical, 635/667 nm fluorescence (AID 1142); conditions: 635 nm fluorescence, higher = more signal;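 further: fluorescence read at 667 nm with signal to noise per printed feature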
[2] = cell viability in Huh7 cells, primary screen, cytotoxicity control for HCV replication inhibitor project, CellTiter-Glo luminescence, basal, 48 h (AID 1143); conditions: Huh7 HCV replicon, higher = more signal, called active from +8 up or from −8 down;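 further: Huh7 hepatoma cells carrying a hepatitis C replication reporter with no stimulus; test concentration not given here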
[3] = P. aeruginosa biofilm formation inhibitors, primary screen, PAO1 strain, BacTiter-Glo luminescence, LB-PBS (AID 1144); conditions: 12 h, higher = more signal
[4] = CREB reporter modulators without forskolin, primary screen, cell-based, PC12, CRE-LacZ reporter, unstimulated (AID 1145); conditions: no forskolin, luminescence, 4.5 h, higher = more signal, called active from +8 up or from −8 down
[5] = CREB reporter modulators under forskolin, primary screen, cell-based, PC12, CRE-LacZ reporter, forskolin-stimulated (AID 1146); conditions: luminescence, 4.5 h, higher = more signal, called active from +8 up or from −8 down;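 further: PC12 cells with 6xCRE LacZ reporter stimulated by forskolin 10 µM; beta-galactosidase reporter signal reflecting CREB driven transcription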
[6] = target: Streptavidin (Streptomyces avidinii) (UniProt P22629); assay: streptavidin binders on small-molecule microarray, primary screen, artefact control for SMM compound annotation, biophysical, 635/667 nm fluorescence (AID 1147); conditions: streptavidin binding, higher = more signal;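 further: signal reflects streptavidin binding to arrayed compounds as a control protein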
Streptavidin (Streptomyces avidinii), sequence (P22629 whole entry, looked up): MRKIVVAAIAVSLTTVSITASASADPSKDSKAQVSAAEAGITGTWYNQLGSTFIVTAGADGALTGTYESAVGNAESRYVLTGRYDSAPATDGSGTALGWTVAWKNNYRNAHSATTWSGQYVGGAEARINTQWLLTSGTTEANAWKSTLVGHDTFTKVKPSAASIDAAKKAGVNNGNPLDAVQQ

[7] = small-molecule binders of probe aInhba, primary screen, biochemical, small-molecule microarray, 635/667 nm fluorescence (AID 1148); conditions: higher = more signal;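 further: score merges 667nm spot fluorescence with signal-to-noise for antibody binding to printed compounds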
[8] = target: Torsin-1A (Homo sapiens) (UniProt O14656); assay: torsin A binders from cell lysate, primary screen, small-molecule microarray, wild-type, 635/667 nm (AID 1149); conditions: COS7 hTOR1A-WT lysate, 635 nm fluorescence, higher = more signal
Torsin-1A (Homo sapiens), sequence (O14656 whole entry, looked up): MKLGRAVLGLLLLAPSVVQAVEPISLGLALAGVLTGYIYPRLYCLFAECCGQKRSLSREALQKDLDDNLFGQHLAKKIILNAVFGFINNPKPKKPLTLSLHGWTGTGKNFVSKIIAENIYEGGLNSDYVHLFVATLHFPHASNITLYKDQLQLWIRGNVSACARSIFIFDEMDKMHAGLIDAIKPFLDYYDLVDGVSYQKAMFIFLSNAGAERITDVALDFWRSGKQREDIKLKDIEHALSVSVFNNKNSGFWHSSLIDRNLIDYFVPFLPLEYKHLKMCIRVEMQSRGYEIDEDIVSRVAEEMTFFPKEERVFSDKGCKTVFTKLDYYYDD

[9] = target: Torsin-1A (Homo sapiens) (UniProt O14656); assay: small-molecule binders of mutant TOR1A in lysate, primary screen, cell lysate, small-molecule microarray, COS7 lysate, 635/667 nm fluorescence (AID 1150); conditions: COS7 hTOR1A mutant lysate, 635 nm fluorescence, higher = more signal;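 further: score pools 667 nm emission and signal to noise measuring lysate protein binding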
[10] = system: Sonic hedgehog protein (Shh); assay: small-molecule binders of Shh protein, primary screen, biochemical, small-molecule microarray, 635/667 nm fluorescence (AID 1151); conditions: small-molecule microarray binding, 635 nm fluorescence; higher = more signal;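 further: Shh protein binding to compounds spotted on small-molecule microarray slides; score combines spot fluorescence intensity with signal-to-noise across triplicate slides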

CC(C)=CCCC(C)=CCON=C1[C@H]2CCn3c(=O)n(Cc4cc5c(cc4Cl)OCO5)c(=O)n3[C@H]2[C@H](O)[C@@H]2O[C@H]12
composite z-score [1]: 0.0888 | z-score [2]: 0.148 (inactive) | z-score [3]: 0.138 (inactive) | z-score [4]: 0.336 (inactive) | z-score [5]: 0.392 (inactive) | composite z-score [6]: 0.813 | composite z-score [7]: -0.128 | composite z-score [8]: 1.62 | composite z-score [9]: 0.718 | composite z-score [10]: 0.563

COCCCNC(=O)[C@]1(Cc2ccccc2)N=C(c2ccc(OCCCO)cc2)O[C@@H]1c1ccccc1
composite z-score [1]: 0.424 | z-score [2]: -2.94 (inactive) | z-score [3]: -0.0581 (inactive) | z-score [4]: 0.423 (inactive) | z-score [5]: -1.36 (inactive) | composite z-score [6]: 0.661 | composite z-score [7]: 0.142 | composite z-score [8]: 0.445 | composite z-score [9]: 0.992 | composite z-score [10]: -0.521

C/C=C\[C@@H](NCc1ccccc1Br)[C@@H](O)Cc1ccccc1
composite z-score [1]: -0.771 | z-score [2]: -5.43 (inactive) | z-score [3]: 0.541 (inactive) | z-score [4]: 0.857 (inactive) | z-score [5]: 0.567 (inactive) | composite z-score [6]: -0.838 | composite z-score [7]: -0.153 | composite z-score [8]: 0.0908 | composite z-score [9]: -0.27 | composite z-score [10]: -1.3

O=C1CCCC=C1C(O)CCOCc1ccccc1 (stereo not given)
composite z-score [1]: -0.0912 | z-score [2]: 0.056 (inactive) | z-score [3]: 0.964 (inactive) | z-score [4]: 0.11 (inactive) | z-score [5]: 0.0483 (inactive) | composite z-score [6]: 0.787 | composite z-score [7]: -0.2 | composite z-score [8]: 0.728 | composite z-score [9]: 0.0645 | composite z-score [10]: 0.307

Cc1cc2c(c(=O)o1)[C@H](O)[C@H]1O[C@H]1C2=O
composite z-score [1]: -0.218 | z-score [2]: -2.97 (inactive) | z-score [3]: 1.6 (inactive) | z-score [4]: -1.06 (inactive) | z-score [5]: 2.18 (inactive) | composite z-score [6]: 0.0061 | composite z-score [7]: -0.209 | composite z-score [8]: 0.284 | composite z-score [9]: 0.46 | composite z-score [10]: 1.5

COC(=O)[C@H](C)NC(=O)CCC1CC(OC(=O)NCCc2ccc(F)cc2)CC2(CCCC(COC(=O)NCCc3ccc(Cl)cc3)O2)O1 (stereo not given in full)
composite z-score [1]: 0.606 | z-score [2]: -0.195 (inactive) | z-score [3]: -0.739 (inactive) | z-score [4]: -0.0732 (inactive) | z-score [5]: -0.195 (inactive) | composite z-score [6]: 1.07 | composite z-score [7]: -0.0937 | composite z-score [8]: 2.31 | composite z-score [9]: -0.177 | composite z-score [10]: 1.31

CCOC(=O)[C@H](CC(C)C)NC(=O)CCC1CC(OC(=O)NCCc2ccc(F)cc2)CC2(CCCC(COC(=O)NCc3ccccc3)O2)O1 (stereo not given in full)
composite z-score [1]: 0.371 | z-score [2]: -4.31 (inactive) | z-score [3]: -0.568 (inactive) | z-score [4]: 0.199 (inactive) | z-score [5]: 0.659 (inactive) | composite z-score [6]: 0.255 | composite z-score [7]: -0.226 | composite z-score [8]: 1.47 | composite z-score [9]: 0.154 | composite z-score [10]: 1.86

C[C@@H]1C=CCC(=O)OC[C@H](C)C(=O)N[C@@H](C)C(=O)OC1
composite z-score [1]: 0.268 | z-score [2]: -0.568 (inactive) | z-score [3]: -0.298 (inactive) | z-score [4]: -0.887 (inactive) | z-score [5]: -0.24 (inactive) | composite z-score [6]: 0.34 | composite z-score [7]: -0.0044 | composite z-score [8]: 1.51 | composite z-score [9]: 0.527 | composite z-score [10]: 1.3

CC[C@@H](c1ccccc1)n1c(=O)n2n(c1=O)[C@H]1[C@H](O)[C@@H]3O[C@@H]3C(=NOCC=C(C)CCC=C(C)C)[C@H]1CC2
composite z-score [1]: 0.33 | z-score [2]: -1.53 (inactive) | z-score [3]: 0.0433 (inactive) | z-score [4]: 1.07 (inactive) | z-score [5]: 0.889 (inactive) | composite z-score [6]: -0.124 | composite z-score [7]: -0.0963 | composite z-score [8]: 0.216 | composite z-score [9]: 0.366 | composite z-score [10]: 1.88

CC(CCC(=O)OC[C@H]1O[C@H](C#Cc2ccccc2)C=C[C@@H]1Oc1ccc(C)cc1)=NOC[C@@H](O)[C@H]1O[C@@H]2OC(C)(C)O[C@@H]2[C@H]1O
composite z-score [1]: -0.598 | z-score [2]: -0.416 (inactive) | z-score [3]: -0.025 (inactive) | z-score [4]: 0.099 (inactive) | z-score [5]: 0.0046 (inactive) | composite z-score [6]: -0.564 | composite z-score [7]: -0.178 | composite z-score [8]: -0.526 | composite z-score [9]: -0.617 | composite z-score [10]: -0.108

C[C@H](c1ccccc1)N1C(=O)[C@H]2[C@@H]3C(=CC[C@H]2C1=O)C(=O)[C@H]1O[C@H]1[C@H]3O
composite z-score [1]: -0.103 | z-score [2]: -7.43 (inactive) | z-score [3]: 1.16 (inactive) | z-score [4]: 0.699 (inactive) | z-score [5]: 4.29 (inactive) | composite z-score [6]: 0.108 | composite z-score [7]: -0.0474 | composite z-score [8]: 0.25 | composite z-score [9]: -0.0342 | composite z-score [10]: 0.469

CCCC[C@@H](O)C1=C(C)C[C@H]2C(=O)N(Cc3ccccc3)C(=O)[C@H]2[C@H]1CO
composite z-score [1]: -0.0299 | z-score [2]: -0.295 (inactive) | z-score [3]: -0.665 (inactive) | z-score [4]: 1.29 (inactive) | z-score [5]: 0.342 (inactive) | composite z-score [6]: -0.451 | composite z-score [7]: -0.0986 | composite z-score [8]: 0.149 | composite z-score [9]: -0.21 | composite z-score [10]: 0.572

COc1ccc(O[C@H]2C=C[C@@H](c3ccccc3)O[C@@H]2COC(=O)CCC(C)=NOC[C@@H](C)[C@H](OCc2ccccc2)C(C)C)cc1
composite z-score [1]: -0.348 | z-score [2]: -1.55 (inactive) | z-score [3]: -0.0552 (inactive) | z-score [4]: -0.901 (inactive) | z-score [5]: 0.468 (inactive) | composite z-score [6]: -0.892 | composite z-score [7]: -0.203 | composite z-score [8]: -0.416 | composite z-score [9]: -0.632 | composite z-score [10]: -0.155

CCOC(=O)[C@H](Cc1ccccc1)NC(=O)CCC1CC(OC(=O)NCc2ccc3c(c2)OCO3)CC2(CCCC(COC(=O)NCC(c3ccccc3)c3ccccc3)O2)O1 (stereo not given in full)
composite z-score [1]: -0.169 | z-score [2]: -0.9 (inactive) | z-score [3]: -1.34 (inactive) | z-score [4]: -0.255 (inactive) | z-score [5]: 0.0668 (inactive) | composite z-score [6]: 0.0072 | composite z-score [7]: 0.0155 | composite z-score [8]: 0.545 | composite z-score [9]: 0.401 | composite z-score [10]: 1.48

O=C1C2C=CC(C(O)c3ccc([N+](=O)[O-])cc3)N(Nc3ccc([N+](=O)[O-])cc3)C2C(=O)N1c1ccccc1 (stereo not given)
composite z-score [1]: 0.71 | z-score [2]: 0.301 (inactive) | z-score [3]: -0.328 (inactive) | z-score [4]: -0.228 (inactive) | z-score [5]: 0.554 (inactive) | composite z-score [6]: 0.903 | composite z-score [7]: 0.154 | composite z-score [8]: 0.128 | composite z-score [9]: 0.726 | composite z-score [10]: -0.114
